Data from PubChem BioAssay (NCI).
Compounds without any hit were thinned out: in the full panel of roughly 83,000, 20% have a hit.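 Activity criterion: percent growth below 10, measured after cells in 96-well plates were exposed to a single compound concentration for 48 hours.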 A number with no mark means an inactive call. Activity calls are given as the source filed them.

Columns and labels:
Experiment in all cases: NCI-60 one-dose screen, 48 h (100 = growth as untreated, 0 = no growth, -100 = all killed)
Details in all cases: 10 µM unless noted
SK-MEL-2 melanoma = tested on: SK-MEL-2 melanoma
EKVX NSCLC = tested on: EKVX NSCLC
SN12C renal = tested on: SN12C renal
UO-31 renal = tested on: UO-31 renal
CAKI-1 renal = tested on: CAKI-1 renal
A498 renal = tested on: A498 renal
CCRF-CEM leukemia = tested on: CCRF-CEM leukemia
MOLT-4 leukemia = tested on: MOLT-4 leukemia
SR leukemia = tested on: SR leukemia
RPMI-8226 leukemia = tested on: RPMI-8226 leukemia
OVCAR-8 ovarian = tested on: OVCAR-8 ovarian
OVCAR-4 ovarian = tested on: OVCAR-4 ovarian
SK-OV-3 ovarian = tested on: SK-OV-3 ovarian
IGROV1 ovarian = tested on: IGROV1 ovarian
OVCAR-3 ovarian = tested on: OVCAR-3 ovarian
HS 578T breast = tested on: HS 578T breast
NCI/ADR-RES ovarian = tested on: NCI/ADR-RES ovarian
TK-10 renal = tested on: TK-10 renal
ACHN renal = tested on: ACHN renal
OVCAR-5 ovarian = tested on: OVCAR-5 ovarian

Row | SMILES | growth (SK-MEL-2 melanoma) | growth (EKVX NSCLC) | growth (SN12C renal) | growth (UO-31 renal) | growth (CAKI-1 renal) | growth (A498 renal) | growth (CCRF-CEM leukemia) | growth (MOLT-4 leukemia) | growth (SR leukemia) | growth (RPMI-8226 leukemia) | growth (OVCAR-8 ovarian) | growth (OVCAR-4 ovarian) | growth (SK-OV-3 ovarian) | growth (IGROV1 ovarian) | growth (OVCAR-3 ovarian) | growth (HS 578T breast) | growth (NCI/ADR-RES ovarian) | growth (TK-10 renal) | growth (ACHN renal) | growth (OVCAR-5 ovarian)
1 | COc1ncc(-c2ccc3ncnc(Nc4cccc(Cl)c4)c3c2)cc1NS(C)(=O)=O | 32% | 12.1% | 29.1% | 8.8% (active) | 14.9% | 0.974% (active) | 32.5% | -6.32% (active) | 50.6% | 22.8% | 45.5% | 70.7% | -11.2% (active) | -45.5% (active) | 26.9% | 16.2% | 51% | – | – | –
2 | Cc1ccc(N)cc1F | 97.1% | 98% | 96% | – | 74.5% | 98.2% | 102% | 92.3% | 121% | 121% | 96.4% | 113% | 102% | 104% | 102% | 86.4% | 94.2% | 123% | 99.8% | 109%
3 | COc1cc(/C=N\NC(=O)CN2CCN(c3cc4c(cc3F)c(=O)c(C(=O)N/N=C/c3ccc(O)c(OC)c3)cn4C3CC3)CC2)ccc1O | 68% | 84.3% | 53.4% | – | 82.8% | 85.3% | 18.9% | 5.76% (active) | 33.9% | 31.2% | 61.7% | 47.8% | 106% | 63.7% | 14.4% | 63.5% | 99.9% | 91.7% | 99.2% | 98.2%
4 | N#Cc1c2c(nc3n[nH]c(N)c13)CCCC2 | 109% | 58.3% | 105% | – | 95.5% | – | 8.03% (active) | 90.7% | 93.6% | 100% | 111% | 101% | 116% | 109% | 100% | 117% | 105% | 128% | 101% | 93.8%
5 | CC(C)(C)c1nn(-c2ccccc2)c2c1CC1(CN2Cc2ccc3c(c2)OCO3)C(=O)c2ccccc2C1=O | 115% | 119% | 96.5% | 104% | 98.9% | 106% | 85.2% | 80.3% | – | 85.8% | 89.2% | 123% | 115% | 96.6% | 123% | 120% | 101% | – | 89.9% | 105%
6 | Cc1ccc(/C=C2\Oc3cc(OCC(=O)c4ccc(Cl)cc4)ccc3C2=O)cc1 | 79.2% | 107% | 116% | 73.6% | 101% | – | 176% | 102% | 94.7% | 248% | 92.9% | 119% | 115% | 57.1% | 94.9% | – | 102% | – | 95.2% | 102%
7 | CCCCCCCCCc1cc(CN2CCCCC2)c(O)c(CN2CCCCC2)c1 | 86.7% | 37.5% | 71.9% | – | 57.7% | 75% | 61.7% | 56% | 7.18% (active) | 23.7% | 76.6% | 41.3% | 78.3% | 75.9% | 41.9% | 72.7% | 58.3% | 81.1% | 63.5% | 59.8%
8 | COc1cnc2c(c1)C(=O)c1c-2n(CCCN2CCCC2)c(=O)c2cc([N+](=O)[O-])ccc12 | 13.8% | 21.7% | 8.36% (active) | – | -13.6% (active) | -97.9% (active) | -16.1% (active) | 1.49% (active) | -1.06% (active) | -34.1% (active) | -37.2% (active) | 10.4% | -9.51% (active) | -5.7% (active) | -72.4% (active) | 35.1% | -20.2% (active) | 13.2% | -91.2% (active) | -28.4% (active)
9 | Cc1cc2c(cc1C)NC1=C(N2)OC(c2c3ccccc3cc3ccccc23)C1=O (centres undefined) | 31% | 22.2% | 14.3% | – | 42.5% | 142% | 20.5% | 24.8% | – | 30.6% | -27.4% (active) | 75.5% | 52% | – | 23.3% | 32.5% | -41.7% (active) | 107% | 29% | 13.9%
10 | CC(C)(C)n1cc(-c2ccnc(NCCCNS(=O)(=O)c3cccc4ccccc34)c2)c(-c2cccc(O)c2)n1 | 30.1% | 42.3% | 36.7% | – | 40.4% | 48% | 22.1% | 7.2% (active) | -1.59% (active) | -34.8% (active) | 30.6% | 36.5% | 71.4% | 41.7% | 43.6% | 36.6% | 36.5% | 74.8% | 36.7% | 48.4%
11 | O=C1C=CC(Nc2ccccc2[N+](=O)[O-])C1Nc1ccccc1[N+](=O)[O-] (centres undefined) | 67.9% | -97.1% (active) | 36.9% | – | -24.3% (active) | 96.8% | 10.5% | 29.4% | – | -17.4% (active) | 31% | 3.47% (active) | 109% | 86% | -81.3% (active) | 32% | -26.8% (active) | -45.3% (active) | -96% (active) | 12.3%
12 | N#Cc1ccc(NC(=O)Nc2ccc(Cc3ccc(NC(=O)Nc4ccc(C#N)cc4)cc3)cc2)cc1 | 12.8% | 14.5% | 29.5% | – | 48.5% | 49.5% | 17.4% | 12.5% | – | -2.1% (active) | 38.7% | 15% | 68.6% | 29.6% | 18.8% | 47.9% | 52.7% | 48.1% | 31.2% | 69.6%
13 | Fc1ccc(Cc2ccc(F)cc2)cc1 | 111% | 105% | 95.7% | – | 94.8% | 99.7% | 107% | 94.5% | 116% | 108% | 108% | 101% | 107% | – | 112% | 114% | 101% | 101% | 104% | 102%
14 | CC/C(=C(\c1ccccc1)c1ccc(OCCNC)cc1)c1ccccc1 | -90.5% (active) | -69.2% (active) | -90.5% (active) | – | -68.2% (active) | -62.2% (active) | 0.764% (active) | 27.1% | – | -40.9% (active) | -49.6% (active) | -67.1% (active) | -53.8% (active) | -93% (active) | -92.1% (active) | -55.6% (active) | -87.3% (active) | -80.7% (active) | -95% (active) | -85.2% (active)
15 | Cc1[nH]n(-c2ccccc2)c2nc3nncc3c(-c3ccc(Cl)cc3)c12 | 123% | 97% | 93.1% | – | 90.3% | 102% | 89.7% | 101% | – | 80.6% | 89.8% | 107% | 105% | 124% | 121% | 110% | 93.6% | 112% | 104% | 99.1%
16 | COc1cc(-c2c3c(nc4c2c(C)nn4-c2ccccc2)-c2ccccc2C(=O)C3=O)cc(OC)c1OC | 72.3% | 98.3% | 90.5% | 73.1% | 74.4% | 83.7% | – | 52.5% | – | 55.2% | 80.1% | 78.5% | 104% | 94.9% | -29.4% (active) | 111% | 79.7% | – | 82.3% | 103%
